Source: PubChem (National Center for Advancing Translational Sciences (NCATS))
ELG1 genotox – genotoxicity induction in ELG1-luciferase HEK293T cells; HEK293T ELG1-luciferase reporter, luminescence, 16 h; Potency, µM (highest dose often 46 µM), for the others: top-dose activity change, positive = activation, usual class: activators; 1.3% of 330,000 active; AID 504466; further: % of control where 0% means no effect; nearly all actives have a fitted effect of over 60% in size
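Quantitative HTS format in 1536-well plates. HEK293T ELG1-luciferase reporter cells receive test compound and are incubated 16 hr at 37 °C, 5% CO2; ONE-Glo added, 30 min room temperature, then luminescence read.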
p53 reactivation – mutant p53 re-activation in reporter cells; H1299 p53-A138V BP100-luciferase reporter, luminescence, 24 h; Potency, µM (highest dose often 92.2 µM), without a hit: top-dose activity change, positive = activation, hits mostly activators; 0.063% of 320,000 active; AID 504706; further: % of control where 0% means no effect; nearly all actives have a fitted effect of over 45% in size
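p53-null H1299 cells stably carrying temperature-sensitive p53-A138V and a BP100-luciferase reporter were pinned with compounds (4-point, 1:5 series) and held 24 hrs at 37 deg C. Luminescence was read 10 min after detection reagent.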
FLuc modulator – firefly luciferase modulation, counter-screen for miR-21 project | 6.9% of 360,000 active | purified FLuc, Km substrates, luminescence inhibition | P08659 | AID 588342 | Potency, µM (highest dose often 57.5 µM), inactives show at the top dose activity change, negative = inhibition, hits mostly inhibitors;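 further: plate controls were vehicle for no effect and reference inhibitor for full effect; nearly all actives have a fitted effect of over 55% in size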
Target sequence (P08659 whole entry, looked up): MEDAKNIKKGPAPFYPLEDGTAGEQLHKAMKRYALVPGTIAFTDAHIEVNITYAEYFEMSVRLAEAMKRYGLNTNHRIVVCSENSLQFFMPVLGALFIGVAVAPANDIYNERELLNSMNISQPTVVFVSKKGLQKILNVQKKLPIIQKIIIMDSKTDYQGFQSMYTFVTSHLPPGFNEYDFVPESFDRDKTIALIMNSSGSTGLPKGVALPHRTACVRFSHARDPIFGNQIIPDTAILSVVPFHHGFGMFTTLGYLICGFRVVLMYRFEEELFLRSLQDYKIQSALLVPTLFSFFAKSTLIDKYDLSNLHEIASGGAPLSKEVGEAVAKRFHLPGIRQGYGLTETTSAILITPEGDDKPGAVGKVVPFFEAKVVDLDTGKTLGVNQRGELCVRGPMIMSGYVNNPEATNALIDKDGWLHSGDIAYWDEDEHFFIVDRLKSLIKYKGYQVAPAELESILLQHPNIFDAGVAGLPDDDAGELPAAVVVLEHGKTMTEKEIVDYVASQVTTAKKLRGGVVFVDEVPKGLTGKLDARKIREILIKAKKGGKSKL
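Biochemical qHTS of compounds, final roughly 60 µM downward over six points, against 10 nM purified firefly luciferase using Km concentrations of substrates (10 uM D-luciferin, 10 uM ATP) in Tris acetate pH 7.5 buffer; luminescence output.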
NPC1 prom act – activates the NPC1 promoter; Huh7 NPC1 promoter luciferase reporter, 24 h; Potency, µM (highest dose often 9.22 µM), without a hit: at the highest dose activation, hits mostly activators; AID 485313; 2.4% of 320,000 active; further: % of control where 0% means no effect; nearly all actives have a fitted effect of over 60% in size
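Readout is luciferase luminescence, reflecting NPC1 promoter activation in stably transfected Huh7 cells after 24 h compound exposure at 37 °C in reduced-serum medium with 10% FBS.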
SMN2 splice enh – increases expression of the SMN2 splice variant | 2.8% of 210,000 active | HEK293 SMN2-luciferase splicing reporter, luminescence, 30-36 h | Potency, µM (series often up to 46.1 µM), for inactives: top-dose activity change, positive = activation, usual class: activators; further: % of control where 0% means no effect; nearly all actives have a fitted effect of over 55% in size
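HEK293 cells carry an SMN2 […]–luciferase reporter in which exon 7 inclusion puts luciferase in frame. Cells were plated 10-12 h before compound addition, then incubated 30-36 h at 37C. ONE-Glo luminescence was read; sodium butyrate at 4.5 mM final served as control.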
Rab9 prom act – Rab9 promoter activation | Huh7 Rab9 promoter-luciferase reporter, luminescence, 24 h | Potency, µM (highest dose often 9.22 µM), inactives show top-dose activation, negative = inhibition, hits mostly activators | 2.8% of 320,000 active | AID 485297; further: % of control where 0% means no effect; nearly all actives have a fitted effect of over 60% in size
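Measured in stably transfected Huh7 cells bearing a Rab9 promoter–luciferase construct: 24 h compound treatment at 37 °C, followed by luminescence detection.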
Starred values were filed as active, the others as inactive; ? = inconclusive; · = no result given; [ ] = another dose, or the depositor's remark. Shown are actives, neighbours in structure and some others; about 7.4% of the full set was active somewhere. The call rests on the fitted dose curve; in most records, active means well fitted curve in the direction sought with a large enough effect; inconclusive means small, poorly fitted or top-dose-only effect, or another doubt; inactive means no such curve, though single readings can be large; an effect the other way counts as inactive or inconclusive. Potency means the concentration at half of the fitted maximal effect.

SMILES	ELG1 genotox	p53 reactivation	FLuc modulator	NPC1 prom act	SMN2 splice enh	Rab9 prom act
Cc1ccc(S(=O)(=O)N2CCC(C(=O)Nc3ccc(N4CCOCC4)cc3)CC2)cc1C	0%	1%	3%	-2%	·	-7%
Cc1ccc(Nc2ncccc2C(N)=O)cc1	?	?	?	3.5µM*	11µM*	2.8µM*
COc1ccc(NC(=O)c2c(-c3ccccc3)c(-c3ccccc3)nn(C)c2=O)cc1OC	·	·	-2%	·	-8%	·
O=C(OCC1OC(n2ncc(=O)[nH]c2=O)C(OC(=O)c2ccccc2)C1OC(=O)c1ccccc1)c1ccccc1 (stereo not given)	1%	·	8%	-3%	·	0%
O=C(CCn1cnc2ccccc21)N/N=C/c1ccc(O)cc1	1%	2%	?	0%	-13%	-5%
c1ccc(C2Nc3ccccc3-c3nc4ccccc4n32)cc1 (stereo not given)	?	?	21µM*	3%	26%	6%
NC(=O)N/N=C/c1ccccc1OC(=O)c1cc2ccccc2oc1=O	?	?	?	13%	·	17%
Cc1sc(=NC(=O)c2ccco2)n(C)c1-c1ccc(Cl)cc1	11%	?	5.4µM*	2.5µM*	24%	2.8µM*
O=C(O/N=C1\CCS(=O)(=O)c2sccc21)c1ccc(F)cc1	0%	-3%	?	-1%	3%	-5%
CC(Oc1ccc(F)cc1)C(=O)Nc1nc(-c2ccc(F)cc2)ns1 (stereo not given)	·	·	?	·	-44%	·
CNc1c(NS(=O)(=O)c2ccc(CC(C)C)cc2)c(=O)oc2ccccc12	4%	3%	1%	0%	·	-1%
CCOc1cccc(C(=O)Nc2nccs2)c1	?	25%	15µM*	?	?	?
C=CCN1C(=O)/C(=C\c2ccc(OC(=O)c3ccco3)c(OC)c2)SC1=S	6%	5%	3%	-6%	-41%	1%
Nc1nc(CSC(=S)N2CCCCC2)nc(Nc2ccccc2)n1	?	2%	27µM*	29%	?	?
CCOCCCNC(=O)CN1N=C(c2ccc(C)cc2)CCC1=O	0%	-3%	3%	-1%	·	-1%
CCOC(=O)c1c(N)sc(-c2ccccc2)c1C	?	?	17µM*	-2%	14%	2%
Cc1ccc2nc(-c3ccc(NC(=O)CN(c4ccccc4C)S(C)(=O)=O)cc3)sc2c1	?	?	2.4µM*	?	11µM*	3.2µM*
CCCOc1cccc(C(=O)Nc2cc(-c3ccccc3)no2)c1	·	·	6µM*	·	14µM*	·
Cc1cnc(C(=O)Nc2ccc(C(C)C)cc2)cn1	?	0%	8.5µM*	3.5µM*	10µM*	1.3µM*
CCOC(=O)N1CCN(C(=O)COC(=O)C2CCN(S(=O)(=O)c3c(C)c(C)cc(C)c3C)CC2)CC1	11%	9%	1%	-1%	·	3%
CC1CCc2c(sc3nnn(Cc4ccccc4Cl)c(=O)c23)C1 (stereo not given)	·	·	-10%	·	-5%	·
COc1ccc(/C=N/NC(=O)c2nc(-c3ccccc3)n(-c3ccccc3)n2)cc1	-2%	-17%	15µM*	-5%	4%	-7%
Cc1c(C(=O)Nc2cccnc2)oc2ccc(Br)cc12	18µM*	10%	2.7µM*	?	·	3.2µM*
Cc1c(C(=O)NCc2ccccc2Cl)sc2ncnc(N(C)C3CCCCC3)c12	·	·	-3%	·	·	·
COc1ccc(C(=O)NCC(c2ccco2)S(=O)(=O)c2ccc(F)cc2)cc1 (stereo not given)	·	·	-9%	·	·	·
CC(C)c1ccc(CNc2ccc([N+](=O)[O-])cn2)cc1	?	?	9.5µM*	?	16µM*	?
O=C(/C=C/c1ccco1)NC(=S)Nc1ccccc1O	13%	-3%	?	?	?	4µM*
CC(C)OC(=O)CSc1nc2ncccc2[nH]1	-2%	0%	0%	1%	-2%	-2%
